Reference: PubChem BioAssay (EPA / NIEHS)
Values joined by “and” are separate entries in the source; they are usually repeats but may differ in a detail not shown here. Identical values can stand only once. Results filed as inconclusive are left out. Some structures have more than one record in an assay (separate samples or runs), and their calls can disagree. Active and inactive are the calls of the source. The calls were made as follows: active = hit-call score of the fitted dose curve at least 0.9, where 1 is the maximum; inconclusive = response in the unintended direction; inactive = score below 0.9.

System: not listed separately
Assay: TOX21_p53_BLA_p4_viability: Viability Assessment in the Tox21 HCT-116 p53 Agonism Beta-lactamase Assay, Phase 4 (AID 2283597);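 also: hits lower the luminescence signal meaning cytotoxicity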
Outline: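 HCT116 p53-bla cells (4000/well) rested 5 h at 37C, then received compounds in DMSO (217-fold dilution) for 16 h at 37C, 5% CO2. CellTiter-Glo was added after the CCF4-AM read, and luminescence was read after 30 min at room temperature.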

| Structure (SMILES) | outcome | AC50 |
| --- | --- | --- |
| CC1CCC(C(C)CS)CC1S (configuration not stated) | inactive | – |
| CCCCN | inactive | – |
| CCCCCCCCCCCCN | – | 62.2 µM (active) |
| C=C(C)[C@@H]1CC[C@@H](C)C[C@@H]1O | inactive | – |
| CCC(=O)OCCC(C)CCC=C(C)C (configuration not stated) | inactive | – |
| Cc1ccc(O)c(C(C)(C)C)c1 | – | 46.1 µM (active) and 52.5 µM (active) |
| C=C(C)C(=O)Nc1ccc(Cl)c(Cl)c1 | inactive | – |
| CC1(CO)CN(c2ccccc2)NC1=O (configuration not stated) | inactive | – |
| CCN(CC)CCOC(=O)c1ccc(N)cc1 | inactive | – |
| COC(=O)c1ccc(C)cc1 | inactive | – |
| CCCCCCCCCCN | inactive | – |
| NCCNCCN | inactive | – |
| C[C@]12CC[C@H]3[C@@H](CCC4=CC(=O)CC[C@@]43C)[C@@H]1CC[C@@H]2C(=O)CO | inactive | – |
| O=C1OC2(c3cc(Br)c(O)c(Br)c3Oc3c2cc(Br)c(O)c3Br)c2c(Cl)c(Cl)c(Cl)c(Cl)c21 | – | 50.2 µM (active) and 23.6 µM (active) |
| Cc1ccc(C(=O)c2cc(O)c(O)c([N+](=O)[O-])c2)cc1 | inactive | 46.1 µM (active) |
| CNCCCC12CCC(c3ccccc31)c1ccccc12 | – | 62.7 µM (active) and 36.6 µM (active) |
| COCCCOc1ccnc(CS(=O)c2nc3ccccc3[nH]2)c1C (configuration not stated) | inactive | – |
| CCCCCCCCC=O | inactive | – |
| Cc1ccc(Nc2ccc(O)c3c2C(=O)c2ccccc2C3=O)cc1 | inactive | – |
| CC(C)(C)c1n[nH]c(=S)n(N)c1=O | inactive | – |
| CCN(CC)c1ccc(C(=C2C=CC(=[N+](CC)CC)C=C2)c2ccc(S(=O)(=O)O)cc2S(=O)(=O)[O-])cc1 | – | 46.1 µM (active) |
| CCCCCCCCCCCCN(CCCCCCCCCCCC)CCCCCCCCCCCC | inactive | – |
| CC(C)=CCO | inactive | – |
| COC(=O)OC | inactive | – |
| Cc1ccccc1C=O | inactive | – |
| CC[Si](OC(C)=O)(OC(C)=O)OC(C)=O | inactive | – |
| CCn1c2ccccc2c2cc(N)ccc21 | inactive | – |
| CC1(C)[C@H]2CC[C@]1(C)[C@H](O)C2 | inactive | – |

Biological target: Cellular tumor antigen p53 (Homo sapiens) (UniProt P04637)
Sequence (P04637 whole entry, looked up): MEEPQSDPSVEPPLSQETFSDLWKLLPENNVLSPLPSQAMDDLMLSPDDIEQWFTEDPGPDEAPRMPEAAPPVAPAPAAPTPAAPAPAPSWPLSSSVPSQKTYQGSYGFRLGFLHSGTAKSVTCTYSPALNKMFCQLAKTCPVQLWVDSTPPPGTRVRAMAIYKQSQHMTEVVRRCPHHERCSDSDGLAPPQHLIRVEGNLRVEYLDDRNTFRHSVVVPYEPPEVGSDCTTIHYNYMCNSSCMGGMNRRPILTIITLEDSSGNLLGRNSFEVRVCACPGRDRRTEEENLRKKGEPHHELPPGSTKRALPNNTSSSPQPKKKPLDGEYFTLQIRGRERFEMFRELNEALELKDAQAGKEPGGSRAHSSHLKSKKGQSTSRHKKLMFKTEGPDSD
Assay: TOX21_p53_BLA_p5_ratio: Tox21 HCT-116 p53 Agonism Beta-lactamase Assay, Ratio, Phase 5 (AID 2283599)
Outline: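 HCT-116 p53-bla cells (4000/well) plated 5 h, dosed with compound (217-fold DMSO dilution) for 16 h at 37 C; CCF4-AM substrate 2 h at room temperature. Activity is the 460/530 nm emission ratio (405 nm excitation), fitted in gain-of-signal direction versus DMSO.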

| Structure (SMILES) | outcome | AC50 |
| --- | --- | --- |
| CC1CCC(C(C)CS)CC1S (configuration not stated) | inactive | – |
| CCCCN | inactive | – |
| CCCCCCCCCCCCN | inactive | 83.1 µM (active) |
| CC(=O)OCCOC(C)=O | inactive | – |
| C=C(C)[C@@H]1CC[C@@H](C)C[C@@H]1O | inactive | – |
| CCC(=O)OCCC(C)CCC=C(C)C (configuration not stated) | inactive | – |
| CC1(CO)CN(c2ccccc2)NC1=O (configuration not stated) | inactive | – |
| CCN(CC)CCOC(=O)c1ccc(N)cc1 | inactive | – |
| COC(=O)c1ccc(C)cc1 | inactive | – |
| CCCCCCCCCCN | inactive | – |
| NCCNCCN | inactive | – |
| C[C@]12CC[C@H]3[C@@H](CCC4=CC(=O)CC[C@@]43C)[C@@H]1CC[C@@H]2C(=O)CO | inactive | – |
| O=C1OC2(c3cc(Br)c(O)c(Br)c3Oc3c2cc(Br)c(O)c3Br)c2c(Cl)c(Cl)c(Cl)c(Cl)c21 | inactive | 50.2 µM (active) |
| Cc1ccc(C(=O)c2cc(O)c(O)c([N+](=O)[O-])c2)cc1 | inactive | 71.3 µM (active) |
| CNCCCC12CCC(c3ccccc31)c1ccccc12 | inactive | 90.1 µM (active) |
| COCCCOc1ccnc(CS(=O)c2nc3ccccc3[nH]2)c1C (configuration not stated) | inactive | – |
| Cc1ccc(Nc2ccc(O)c3c2C(=O)c2ccccc2C3=O)cc1 | inactive | – |
| CC(C)(C)c1n[nH]c(=S)n(N)c1=O | inactive | – |
| CC(C)=CCO | inactive | – |
| COC(=O)OC | inactive | – |
| Cc1ccccc1C=O | inactive | – |
| CC[Si](OC(C)=O)(OC(C)=O)OC(C)=O | inactive | – |
| CCn1c2ccccc2c2cc(N)ccc21 | inactive | – |
| CC1(C)[C@H]2CC[C@]1(C)[C@H](O)C2 | inactive | – |
